HT1080 IDH1KD tx = kills HT-1080 cells with IDH1 knockdown. HT-1080 IDH1 knockdown viability, ATP luminescence, 48 h. AID 686971. actives 2% (n = 360,000). Potency, µM (top dose mostly 46.1 µM), for inactives: at the top dose activity, negative = toxicity, usual class: cytotoxic;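 further: potency means the concentration at half of the fitted maximal effect; 0% = DMSO wells and -100% = cell-free medium wells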
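In this qHTS, HT-1080 cells depleted of IDH1 are exposed for 48 h at 37 °C to compound titrations. Toxicity is scored from CellTiter-Glo luminescence, with DMSO as full viability and medium alone as none.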
ALOX12 inh = inhibitors of human 12S-lipoxygenase ALOX12. P18054. purified 12hLO, xylenol orange hydroperoxide absorbance. Potency, µM (titrated, usually from 108 µM), inactives show at the top dose activity change, negative = inhibition, most hits filed as inhibitors. actives 1.1% (n = 580,000). AID 1671190; further: potency means the concentration at half of the fitted maximal effect
Target sequence (P18054 whole entry, looked up): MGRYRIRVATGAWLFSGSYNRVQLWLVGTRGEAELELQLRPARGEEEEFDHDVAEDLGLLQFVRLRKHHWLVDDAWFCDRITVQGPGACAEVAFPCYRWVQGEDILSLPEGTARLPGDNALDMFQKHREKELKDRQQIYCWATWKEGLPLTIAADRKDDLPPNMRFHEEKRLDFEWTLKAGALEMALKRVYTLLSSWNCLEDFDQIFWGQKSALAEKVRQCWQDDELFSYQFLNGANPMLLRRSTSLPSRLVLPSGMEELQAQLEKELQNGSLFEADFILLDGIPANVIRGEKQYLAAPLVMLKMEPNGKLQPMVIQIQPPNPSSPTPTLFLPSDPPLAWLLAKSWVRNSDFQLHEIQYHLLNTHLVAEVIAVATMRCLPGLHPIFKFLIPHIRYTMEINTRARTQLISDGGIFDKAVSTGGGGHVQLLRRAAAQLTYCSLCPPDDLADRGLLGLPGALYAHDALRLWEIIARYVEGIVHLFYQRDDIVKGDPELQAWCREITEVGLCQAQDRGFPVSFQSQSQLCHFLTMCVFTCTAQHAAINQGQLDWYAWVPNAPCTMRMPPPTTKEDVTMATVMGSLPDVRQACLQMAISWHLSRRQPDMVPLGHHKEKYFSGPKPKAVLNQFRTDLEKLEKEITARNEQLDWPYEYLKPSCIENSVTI
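Hydroperoxide product was detected by ferrous iron/xylenol orange as the 573 to 405 nm absorbance ratio. Arachidonic acid at 40 uM (final) was turned over for 30 min at room temperature by 150 nM human 12hLO, pH 7.0 Hepes buffer, after 15 min compound preincubation.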
HT1080-NT tox = kills 2HG-producing HT-1080-NT fibrosarcoma cells. HT-1080-NT fibrosarcoma viability, CellTiter-Glo ATP luminescence, 48 h. actives 1.6% (n = 360,000). Potency, µM (series often up to 46.1 µM), without a hit: top-dose activity, negative = less viability, most hits filed as cytotoxic;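 further: NT is the 2HG producing partner of a matched IDH1 knockdown line; potency means the concentration at half of the fitted maximal effect; 0% = DMSO-treated cells and -100% = media-only wells without cells; nearly all actives have a fitted effect of over 55% in size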
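Read-out is CellTiter-Glo luminescence after 10 minutes at room temperature, following 48 hours' compound treatment of HT-1080-NT cells (750 cells/well, RPMI, 5% FBS, 37 degrees C).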
DT40 TDP1 no CPT = qHTS for Inhibitors of human tyrosyl-DNA phosphodiesterase 1 (TDP1): qHTS in cells in absence of CPT | Potency, µM (doses to about 46.2 µM), for inactives: top-dose activity change, negative = growth inhibition, hits mostly inhibitors | DT40 Tdp1-/- hTDP1 cells, no CPT, ATP luminescence, 48 h | actives 15% (n = 420,000); further: potency means the concentration at half of the fitted maximal effect; nearly all actives have a fitted effect of over 55% in size
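Readout: luminescence from CellTiter-Glo after 30 min in the dark at RT. Cells: DT40 Tdp1-/- with stable hTDP1, 400/well. Exposure: compounds alone, ≥48 hr, 37 °C.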
IL1B secr inh = blocks inflammasome-driven IL-1 beta release | actives 4.7% (n = 360,000) | activity change, % at 57.5 µM | AID 743279 | THP-1 LPS/ATP IL-1B secretion, AlphaLISA, 16 h; active compounds read low; in the data active means activity change below about -50%; inconclusive means mostly about -30% to -49%
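Secreted IL-1B measured by AlphaLISA bead assay after 16 h compound exposure of THP-1 cells; compounds (final up to 57.5 uM) added 1 h before LPS (250 ng/mL) and ATP (1.25 mM) stimulation; lower signal means less secretion.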
TDP1 cell CPT = DT40-hTDP1 cell growth loss with CPT | chicken DT40 Tdp1-/-;hTDP1 cells + 20 nM CPT, ATP luminescence, 48 h | Potency, µM (highest dose often 46.2 µM), without a hit: at the top dose activity change, negative = growth inhibition, actives largely listed as inhibitors | actives 12% (n = 420,000) | AID 686979; further: potency means the concentration at half of the fitted maximal effect; nearly all actives have a fitted effect of over 55% in size
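Chicken DT40 Tdp1-/- cells stably complemented with human TDP1 were seeded at 400 cells/well in medium containing 20 nM camptothecin, exposed to pin-transferred compounds, and grown at 37 °C for at least 48 hr. Viability was read as ATP luminescence.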
An asterisk follows results filed as active; ? = inconclusive; · = no result shown; ! = not confirmed by another sample; [ ] = dose if it differs, or a comment. The entries come from a sample that favours hits as a whole. Unless noted, the call rests on the fitted dose curve; in most records, active means well fitted curve in the direction sought with a large enough effect; inconclusive means small, poorly fitted or top-dose-only effect, or another doubt; inactive means no such curve, though single readings can be large; an effect the other way counts as inactive or inconclusive. Unless noted, on the % scale 0 is the no-effect control and ±100 the full control effect.

SMILES | HT1080 IDH1KD tx | ALOX12 inh | HT1080-NT tox | DT40 TDP1 no CPT | IL1B secr inh | TDP1 cell CPT
CCC12CN3CC(CC)(CN(C1)C3c1ccco1)C2=O (stereo not drawn) | · | -6% | · | · | · | ·
Cc1cc(CNC(=O)Cn2cc([N+](=O)[O-])cn2)c2ccccc2n1 | -18% | -8% | -27% | ? | 32 | ?
COC(=O)c1cc(Nc2nc3ccccc3nc2NS(=O)(=O)c2ccc(C)cc2)ccc1Cl | · | ? | · | 6.5µM* | · | 18µM*
Cc1ccccc1C(OCCN(C)C)c1ccccc1 (stereo not drawn) | 0% | ? | 1% | ? | -7 | 23µM*!
c1ccc(CNCCC(Cc2ccccc2)c2ccco2)cc1 (stereo not drawn) | 16µM* | -24% | 16µM* | 16µM* | -80* | ?
O=C(c1cn(Cc2ccccc2)nc1-c1cccnc1)N1CCN(Cc2ccccc2)CC1 | -2% | ? | 0%[9.24 µM] | -12% | -6 | ?
O=C(CCC1CCN(C(=O)[C@H]2C[C@@H]3C=C[C@H]2C3)CC1)N1CCC(Cc2ccccc2)CC1 | · | 2% | · | · | · | ·
CC1=C/C(=N/NC(=S)Nc2ccccc2C(F)(F)F)CC1 | · | 9% | · | · | · | ·
CCCc1[nH]nc2c1C(/C(C)=C/c1ccccc1)C(C#N)=C(N)O2 (stereo not drawn) | 0%[9.24 µM] | -16% | ? | -27% | -94* | ?
CCCCN(CC)CCCNC(=O)c1cc2c(-c3ccc(OC)c(OC)c3)nn(C)c2s1 | ? | 0% | ? | ? | -70* | ?
Cc1cc2c(nc1C)oc1c(=O)n(CC(=O)N3CCCCC3)cnc12 | · | 2% | · | · | · | ·
CCCN1C/C(=C/c2ccc3c(c2)OCO3)C(=O)/C(=C/c2ccc3c(c2)OCO3)C1 | ? | ? | ? | 13µM* | 1 | 15µM*
C/C=C/CC(=O)N1CCC(Oc2ccccc2OC)(C(=O)O)CC1 | · | 3% | · | · | · | ·
CC(C)c1cccc(-c2ccc3c(c2)S(=O)(=O)c2cccc(C(=O)NCc4ccccc4)c2C3=O)c1 | 0% | -8% | 0% | 23µM* | 18 | ?
COCCNc1nc(NCCN2CCNC2=O)c2sccc2n1 | 23% | 0% | 10% | -5% | -71* | -21%
CN1C(=O)C(C)(C)c2cc(S(=O)(=O)N3CCCC(C(=O)Nc4ccc(Cl)cc4)C3)ccc21 (stereo not drawn) | -6% | -4% | -20% | 18µM* | -12 | ?
CC[N+]1(C)CCC(=C2c3ccccc3CC(=O)c3sccc32)CC1 (stereo not drawn) | 0% | -6% | 0% | -16% | -9 | -19%
COc1cc(NC(=O)c2cccs2)ccc1NC(=O)Cc1ccccc1 | 3% | 9% | 12% | -5% | -17 | 0%
Cc1ccc(-c2c(C#N)c(N)nc3c2CCCC3)cc1 | · | -18% | · | · | · | ·
CSCC[C@@H]1NC(=O)c2cc(NC(=O)c3cccc4c3ccn4C)ccc2NC1=O | · | -1% | · | · | · | ·
CCOc1ccc(NC(=O)c2nn(-c3cc(OC)cc(OC)c3)c(=O)c3ccccc23)cc1 | · | -1% | · | · | · | ·
CCCCn1nc(C(=O)Nc2nnc(Cc3ccccc3)s2)c2ccccc2c1=O | · | -9% | · | · | · | ·
Cc1ccnc(NC(=O)CCC(=O)N(CC(=O)NCc2ccccc2)c2ccc3c(c2)OCO3)c1 | 20% | 13% | -1% | 23µM* | 5 | 7.3µM*
COc1ccccc1Nc1c(-c2ccc(O)cc2)nc2ncccn12 | · | -12% | · | · | · | ·
Cc1nn(-c2ccc(Cl)cc2)c(=O)c2ccccc12 | -7% | ? | 3% | ? | 17 | -16%
SMILES | HT1080 IDH1KD tx | ALOX12 inh | HT1080-NT tox | DT40 TDP1 no CPT | IL1B secr inh | TDP1 cell CPT
CCN(CC)C(=O)N1CCCC(Cc2ncc(C)n2Cc2ccc(F)cc2)C1 (stereo not drawn) | · | 18% | · | · | · | ·
COc1ccc2c(c1)C(NC(C)=O)C(=O)N2CCOc1ccccc1 (stereo not drawn) | · | -26% | · | · | · | ·
c1ccc(-c2ccc3c(c2)c2c4n3CCN=C4CCC2)cc1 | ? | ? | ? | ? | ? | 23µM*
CN1CCN(C2=C(Cl)C(=O)C(c3cnc(N4CCCCC4)s3)=C(Cl)C2=O)CC1 | ? | · | -12% | 1.6µM* | 0 | 2.1µM*
O=[N+]([O-])CC(c1ccc(F)cc1)c1c[nH]c2ccccc12 (stereo not drawn) | ? | -15% | ? | 6.5µM* | 0 | 7.3µM*
COc1ccc(OCC(=O)Nc2ccc3c(c2)nc(CCNC(=O)c2ccco2)n3C)cc1 | · | -13% | · | 5% | · | -5%
CCN(CC)c1nn2c(=O)c(C(=O)NCc3ccccc3Br)cnc2s1 | · | ? | · | ? | · | 23µM*
OC1(c2cccc(C(F)(F)F)c2)CCN(Cc2nnnn2CCc2ccccc2)CC1 | -16% | 52% | -24% | 21µM* | -7 | 23µM*
CC(C)OCc1cccc(CNC(=O)CNC(=O)C2CCCC2)c1 | · | 10% | · | · | · | ·
CCOc1ccc(Cl)cc1-c1cc(C(=O)NC(C)C)[nH]n1 | -6% | 2% | 5% | ? | 19 | ?
CCNC(=O)c1c(NC(=O)c2ccc(C)cc2)sc2c1CCCC2 | · | -27% | · | · | · | ·
C=Cc1ccc(Cn2c(=O)n(C)c(=O)c3sccc32)cc1 | ? | 1% | -25% | ? | -27 | 3.7µM*
CC1(C)CC(=O)C2=C(C1)C(c1cn(-c3ccccc3)nc1-c1ccccc1)C(C#N)=C(N)O2 (stereo not drawn) | ? | -24% | ? | ? | -56* | ?
O=c1[nH]c(=O)c2ncn(C3OC(CO)C(O)C3O)c2[nH]1 (stereo not drawn) | · | 0% | · | -5% | · | 2%
COc1ccc(N2CCN(S(=O)(=O)c3ccc4c(c3)CC(C)N4C(C)=O)CC2)cc1 (stereo not drawn) | · | -16% | · | ? | · | 6.5µM*
O=C1OC(CN2CCOCC2)CN1/N=C/c1ccc([N+](=O)[O-])o1 (stereo not drawn) | · | ? | · | -25%[21.1 µM] | · | -25%[21.1 µM]
COc1ccc(CCCc2nnc(SCC(=O)Nc3ccc(C)cc3)o2)cc1C | · | 18µM*! | · | 2% | · | 7%
N#Cc1ccc(NC(=S)NC(=O)CCc2ccc(S(=O)(=O)N3CCOCC3)cc2)cc1 | -12% | -3% | 22% | ? | 23 | 13µM*
O=C(CCl)Nc1cc(-c2ccccc2)nn1-c1ccccc1 | 1.6µM* | ? | 5µM* | 3.3µM* | -105* | 5.2µM*

Source: PubChem (National Center for Advancing Translational Sciences (NCATS))
